Assay results published in the supplement of paper PMC10849652.
Of roughly 8,800 targets only a part is listed; those with a hit were picked by preference. About 0.5% of all pairs of compound and target were hits.

Tests used:
Experiment in all cases: log2 fold change, soluble protein after heating vs DMSO (PISA); higher = thermal stabilisation; K562 lysate, 10 uM; active = over 0.2 and 3.5 SD of the protein, either way, in both replicates (recomputed)
ibrutinib = compound: C=CC(=O)N1CCC[C@@H](n2nc(-c3ccc(Oc4ccccc4)cc3)c3c(N)ncnc32)C1 [ibrutinib]
Procedure, shortened: (§1)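 K562 pellets were dounce-homogenised in PBS pH 7.4 containing 1 mM MgCl2, and the crude extract, at 1 mg/mL protein, was exposed to 10 μM compound for 30 min. Aliquots were heated for 3 min across 48°C-58°C, pooled, brought to 0.5% NP-40 at 4°C and spun at 21,000xg for 90 min, with the supernatant taken as soluble protein. TMTpro 16plex LC-MS/MS with equalised channel sums quantified that protein. Values are log-two fold changes in thermal stability relative to solvent controls, taken from duplicates.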

[1] = compound: CC(=O)c1cnc2ccc(-c3cc(Cl)c(O)c(Cl)c3)nc2c1N[C@H]1CC[C@H](CN(C)C)CC1
Procedure, shortened: as §1

ralimetinib = compound: CC(C)(C)Cn1c(N)nc2ccc(-c3[nH]c(C(C)(C)C)nc3-c3ccc(F)cc3)nc21 [ralimetinib]
Procedure, shortened: as §1

[2] = compound: CC(C)(O)CC(=O)NCCn1ccc2ncnc(Nc3ccc(Oc4cccc(C(F)(F)F)c4)c(Cl)c3)c21
Procedure, shortened: as §1

[3] = compound: CC(C)C1=C2N=C(C=C(N2N=C1)NCC3=CC=CC=C3)NCCCCCCN
Procedure, shortened: as §1

[4] = compound: CC1=C(C(CC(=O)N1)C2=CC=C(C=C2)C(F)(F)F)C(=O)NC3=C(C=C4C(=C3)C=NN4)F
Procedure, shortened: as §1

[5] = compound: CC1=C(C2=C(C=C1)C(=O)C3=CC=CC=C3N2CCCN)C
Procedure, shortened: as §1

[6] = compound: CC1=C(C=C(C=C1)NC(=O)C2=CC(=CC=C2)C(C)(C)C#N)NC3=CC4=C(C=C3)N=CN(C4=O)C
Procedure, shortened: as §1

[7] = compound: CC1=C(C=C(C=C1)NC(=O)C2=CC(=CC=C2)N(C)C)NC(=O)C3=CC=C(C=C3)O
Procedure, shortened: as §1

[8] = compound: CC1=CC=C(C=C1)SC2=C3C=C(SC3=CN=C2)C(=O)N
Procedure, shortened: as §1

vemurafenib = compound: CCCS(=O)(=O)Nc1ccc(F)c(C(=O)c2c[nH]c3ncc(-c4ccc(Cl)cc4)cc23)c1F [vemurafenib]
Procedure, shortened: as §1

[9] = compound: CCCS(=O)(=O)Nc1ccc(F)c(C(=O)c2c[nH]c3ncc(Cl)cc23)c1F
Procedure, shortened: as §1

barasertib = compound: CCN(CCCOc1ccc2c(Nc3cc(CC(=O)Nc4cccc(F)c4)[nH]n3)ncnc2c1)CCOP(=O)(O)O [barasertib]
Procedure, shortened: as §1

[10] = compound: CC[C@@H]1C(=O)N(C)c2cnc(Nc3ccc(C(=O)NC4CCN(C)CC4)cc3OC)nc2N1C1CCCC1
Procedure, shortened: as §1

volasertib = compound: CC[C@@H]1C(=O)N(C)c2cnc(Nc3ccc(C(=O)N[C@H]4CC[C@H](N5CCN(CC6CC6)CC5)CC4)cc3OC)nc2N1C(C)C [volasertib]
Procedure, shortened: as §1

[11] = compound: CCn1c(C(=O)N(C2CC2)C2CC2)cc2c3c(ncn3C)c(Nc3cc(C)n(C)n3)nc21
Procedure, shortened: as §1

[12] = compound: CCn1cc(-c2ccnc3[nH]c(-c4cccc(CN(C)C)c4)cc23)c(-c2ccc(NC(=O)N(C)C)cc2)n1
Procedure, shortened: as §1

[13] = compound: CN1CCC(CNc2ccc3ncc(-c4cccc(OC(F)(F)F)c4)n3n2)CC1
Procedure, shortened: as §1

saracatinib = compound: CN1CCN(CCOc2cc(OC3CCOCC3)c3c(Nc4c(Cl)ccc5c4OCO5)ncnc3c2)CC1 [saracatinib]
Procedure, shortened: as §1

sotrastaurin = compound: CN1CCN(c2nc(C3=C(c4c[nH]c5ccccc45)C(=O)NC3=O)c3ccccc3n2)CC1 [sotrastaurin]
Procedure, shortened: as §1

Measured: log2 fold change

SESN2 (UniProt P58004)
Chain of UniProt P58004 (P58004 whole entry, looked up): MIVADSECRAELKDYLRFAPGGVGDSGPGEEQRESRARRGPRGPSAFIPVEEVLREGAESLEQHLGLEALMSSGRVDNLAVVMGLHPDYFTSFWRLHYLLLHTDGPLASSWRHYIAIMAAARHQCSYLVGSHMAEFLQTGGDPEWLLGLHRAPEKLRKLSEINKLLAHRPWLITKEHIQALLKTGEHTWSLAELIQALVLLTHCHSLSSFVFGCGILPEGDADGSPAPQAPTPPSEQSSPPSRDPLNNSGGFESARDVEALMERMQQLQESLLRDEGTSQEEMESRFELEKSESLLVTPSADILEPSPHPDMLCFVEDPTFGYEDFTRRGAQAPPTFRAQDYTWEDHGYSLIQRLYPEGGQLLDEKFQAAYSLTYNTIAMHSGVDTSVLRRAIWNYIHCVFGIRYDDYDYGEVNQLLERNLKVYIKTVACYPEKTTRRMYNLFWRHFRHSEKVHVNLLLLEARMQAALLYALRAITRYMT
inactive: ibrutinib -0.001 | [1] -0.038 | ralimetinib 0.018 | [2] 0.007 | [3] 0.019 | [4] -0.051 | [5] -0.064 | [6] 0.008 | [7] 0.078 | [8] 0.205 | vemurafenib -0.008 | [9] 0.025 | barasertib 0.049 | [10] -0.103 | volasertib -0.066 | [11] 0.019 | [12] 0.02 | [13] -0.105 | saracatinib -0.043 | sotrastaurin 0.047

R3HCC1 (UniProt Q9Y3T6)
Chain of UniProt Q9Y3T6 (Q9Y3T6 whole entry, looked up, one chain of several): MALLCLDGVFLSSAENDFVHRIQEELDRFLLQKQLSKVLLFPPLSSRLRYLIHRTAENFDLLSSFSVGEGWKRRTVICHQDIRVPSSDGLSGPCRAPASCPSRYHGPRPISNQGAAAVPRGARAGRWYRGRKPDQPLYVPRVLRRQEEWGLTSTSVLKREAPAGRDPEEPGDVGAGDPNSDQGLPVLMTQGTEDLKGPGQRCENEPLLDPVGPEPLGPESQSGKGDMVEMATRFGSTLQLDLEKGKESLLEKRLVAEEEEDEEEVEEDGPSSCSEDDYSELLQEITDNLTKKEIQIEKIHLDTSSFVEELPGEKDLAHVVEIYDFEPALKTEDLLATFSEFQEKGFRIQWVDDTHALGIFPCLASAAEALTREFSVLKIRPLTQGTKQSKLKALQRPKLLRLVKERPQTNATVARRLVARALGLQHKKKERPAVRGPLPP
inactive: ibrutinib 0.02 | [1] 0.058 | ralimetinib 0.016 | [2] -0.028 | [3] -0.045 | [4] 0.022 | [5] -0.061 | [6] 0.017 | [7] -0.001 | [8] 0.025 | vemurafenib 0.07 | [9] 0.036 | barasertib 0.009 | [10] 0.044 | volasertib -0.015 | [11] -0.022 | [12] -0.066 | [13] 0.082 | saracatinib 0.029 | sotrastaurin 0.021

RABEPK (UniProt Q7Z6M1)
Chain of UniProt Q7Z6M1 (Q7Z6M1 whole entry, looked up): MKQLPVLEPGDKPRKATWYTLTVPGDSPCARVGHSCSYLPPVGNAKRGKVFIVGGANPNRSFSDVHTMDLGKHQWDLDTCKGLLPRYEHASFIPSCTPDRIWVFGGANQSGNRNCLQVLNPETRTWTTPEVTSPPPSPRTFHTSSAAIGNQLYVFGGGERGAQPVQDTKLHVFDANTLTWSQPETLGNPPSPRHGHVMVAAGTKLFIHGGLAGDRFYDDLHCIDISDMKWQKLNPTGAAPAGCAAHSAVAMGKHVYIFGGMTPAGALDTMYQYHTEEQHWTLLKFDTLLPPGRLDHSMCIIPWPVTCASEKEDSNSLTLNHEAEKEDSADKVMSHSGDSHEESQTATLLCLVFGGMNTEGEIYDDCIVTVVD
inactive: ibrutinib 0 | [1] -0.002 | ralimetinib 0.01 | [2] -0.006 | [3] 0.018 | [4] -0.009 | [5] -0.007 | [6] 0.008 | [7] 0.001 | [8] 0 | vemurafenib -0.024 | [9] 0.003 | barasertib -0.066 | [10] 0.014 | volasertib -0.006 | [11] -0.021 | [12] 0.015 | [13] 0.011 | saracatinib -0.02 | sotrastaurin -0.028

RCC1 isoform 2 (UniProt P18754)
inactive: ibrutinib -0.008 | [1] 0.012 | ralimetinib 0.041 | [2] 0.019 | [3] 0.015 | [4] -0.048 | [5] -0.037 | [6] -0.01 | [7] 0.036 | [8] 0.01 | vemurafenib 0.049 | [9] 0.018 | barasertib -0.008 | [10] -0.114 | volasertib -0.066 | [11] 0.027 | [12] -0.105 | [13] -0.046 | saracatinib -0.021 | sotrastaurin 0.001

SCML2 (UniProt Q9UQR0)
Chain of UniProt Q9UQR0 (Q9UQR0 whole entry, looked up): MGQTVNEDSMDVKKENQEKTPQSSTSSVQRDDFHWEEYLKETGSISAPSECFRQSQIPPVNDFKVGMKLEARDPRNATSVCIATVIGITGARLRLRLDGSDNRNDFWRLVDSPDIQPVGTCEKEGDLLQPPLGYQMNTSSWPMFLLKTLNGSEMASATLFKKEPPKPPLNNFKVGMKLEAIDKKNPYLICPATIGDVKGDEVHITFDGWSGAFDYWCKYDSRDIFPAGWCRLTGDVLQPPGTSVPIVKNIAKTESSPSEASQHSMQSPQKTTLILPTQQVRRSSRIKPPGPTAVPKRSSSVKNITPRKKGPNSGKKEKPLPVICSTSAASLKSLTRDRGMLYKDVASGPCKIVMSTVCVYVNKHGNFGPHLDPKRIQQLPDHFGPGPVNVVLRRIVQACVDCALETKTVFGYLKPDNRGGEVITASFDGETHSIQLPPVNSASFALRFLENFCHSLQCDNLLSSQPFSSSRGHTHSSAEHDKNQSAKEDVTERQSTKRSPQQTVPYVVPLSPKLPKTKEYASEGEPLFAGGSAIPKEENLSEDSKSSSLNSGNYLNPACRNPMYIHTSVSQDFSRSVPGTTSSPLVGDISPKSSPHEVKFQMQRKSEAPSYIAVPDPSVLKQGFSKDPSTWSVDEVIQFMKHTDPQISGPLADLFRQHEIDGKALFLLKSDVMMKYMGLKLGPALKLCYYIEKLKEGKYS
inactive: ibrutinib -0.011 | [1] 0.028 | ralimetinib 0.004 | [2] 0.034 | [3] -0.011 | [4] 0.011 | [5] -0.012 | [6] -0.015 | [7] -0.006 | [8] 0.109 | vemurafenib 0.033 | [9] -0.006 | barasertib -0.028 | [10] -0.007 | volasertib -0.018 | [11] 0.02 | [12] 0.033 | [13] 0.032 | saracatinib 0.064 | sotrastaurin -0.067

REL isoform 2 (UniProt Q04864)
Chain of UniProt Q04864 (Q04864 whole entry, looked up): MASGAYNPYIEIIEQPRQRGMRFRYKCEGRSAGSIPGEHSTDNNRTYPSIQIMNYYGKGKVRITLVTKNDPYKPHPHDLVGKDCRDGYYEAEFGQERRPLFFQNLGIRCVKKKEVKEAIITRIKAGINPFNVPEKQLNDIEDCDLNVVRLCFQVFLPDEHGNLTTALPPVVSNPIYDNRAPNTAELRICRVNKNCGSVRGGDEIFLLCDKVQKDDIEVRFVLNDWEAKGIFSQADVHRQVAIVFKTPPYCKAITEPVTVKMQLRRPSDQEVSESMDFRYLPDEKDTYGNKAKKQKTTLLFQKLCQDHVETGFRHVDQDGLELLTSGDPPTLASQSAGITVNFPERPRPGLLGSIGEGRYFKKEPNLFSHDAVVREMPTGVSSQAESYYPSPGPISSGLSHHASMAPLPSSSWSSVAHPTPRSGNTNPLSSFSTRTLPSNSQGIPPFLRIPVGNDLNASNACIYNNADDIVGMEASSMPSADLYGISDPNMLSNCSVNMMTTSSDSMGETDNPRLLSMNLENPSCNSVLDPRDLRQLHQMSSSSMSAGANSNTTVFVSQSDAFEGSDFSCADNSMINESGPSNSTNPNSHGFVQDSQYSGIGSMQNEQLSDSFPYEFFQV
inactive: ibrutinib 0.032 | [1] 0.015 | ralimetinib 0.06 | [2] -0.003 | [3] 0.005 | [4] -0.018 | [5] 0.038 | [6] 0.022 | [7] -0.023 | [8] 0.049 | vemurafenib -0.035 | [9] 0.017 | barasertib 0.033 | [10] 0.049 | volasertib -0.032 | [11] 0.025 | [12] 0.02 | [13] -0.174 | saracatinib -0.002 | sotrastaurin -0.022

QRSL1 (UniProt Q9H0R6)
Chain of UniProt Q9H0R6 (Q9H0R6 whole entry, looked up): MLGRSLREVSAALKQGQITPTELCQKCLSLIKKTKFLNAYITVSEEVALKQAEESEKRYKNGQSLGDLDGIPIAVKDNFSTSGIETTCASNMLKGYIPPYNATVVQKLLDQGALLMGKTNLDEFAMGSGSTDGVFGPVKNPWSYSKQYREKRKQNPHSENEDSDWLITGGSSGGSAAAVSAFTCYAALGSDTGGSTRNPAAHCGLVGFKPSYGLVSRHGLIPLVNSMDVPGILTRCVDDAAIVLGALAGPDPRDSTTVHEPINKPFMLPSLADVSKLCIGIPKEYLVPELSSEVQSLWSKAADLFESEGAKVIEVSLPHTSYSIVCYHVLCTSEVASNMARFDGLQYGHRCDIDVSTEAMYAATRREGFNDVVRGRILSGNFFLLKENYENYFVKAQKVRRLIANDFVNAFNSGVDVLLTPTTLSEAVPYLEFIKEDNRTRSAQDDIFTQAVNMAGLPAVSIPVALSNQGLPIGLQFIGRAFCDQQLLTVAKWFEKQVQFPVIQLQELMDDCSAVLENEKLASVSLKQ
inactive: ibrutinib -0.171 | [1] -0.059 | ralimetinib 0.018 | [2] -0.064 | [3] 0.066 | [4] -0.003 | [5] -0.073 | [6] -0.041 | [7] 0.027 | [8] 0.076 | vemurafenib 0.134 | [9] 0.012 | barasertib 0.044 | [10] -0.004 | volasertib -0.057 | [11] 0.008 | [12] -0.178 | [13] -0.138 | saracatinib -0.056 | sotrastaurin 0.071

SASS6 (UniProt Q6UVJ0)
inactive: ibrutinib -0.006 | [1] 0.023 | ralimetinib -0.006 | [2] -0.056 | [3] -0.017 | [4] 0.024 | [5] 0.007 | [6] 0.015 | [7] 0.001 | [8] -0.021 | vemurafenib 0.042 | [9] -0.024 | barasertib -0.016 | [10] 0.039 | volasertib -0.024 | [11] 0.024 | [12] 0.154 | [13] -0.047 | saracatinib 0.059 | sotrastaurin -0.02

RRM1 (UniProt P23921)
inactive: ibrutinib 0.025 | [1] 0 | ralimetinib 0.005 | [2] -0.01 | [3] 0.022 | [4] 0 | [5] -0.033 | [6] -0.009 | [7] 0.024 | [8] 0.016 | vemurafenib 0.023 | [9] 0.018 | barasertib 0.011 | [10] -0.065 | volasertib -0.063 | [11] 0.003 | [12] -0.045 | [13] -0.031 | saracatinib -0.02 | sotrastaurin -0.016

RSU1 (UniProt Q15404)
Chain of UniProt Q15404 (Q15404 whole entry, looked up): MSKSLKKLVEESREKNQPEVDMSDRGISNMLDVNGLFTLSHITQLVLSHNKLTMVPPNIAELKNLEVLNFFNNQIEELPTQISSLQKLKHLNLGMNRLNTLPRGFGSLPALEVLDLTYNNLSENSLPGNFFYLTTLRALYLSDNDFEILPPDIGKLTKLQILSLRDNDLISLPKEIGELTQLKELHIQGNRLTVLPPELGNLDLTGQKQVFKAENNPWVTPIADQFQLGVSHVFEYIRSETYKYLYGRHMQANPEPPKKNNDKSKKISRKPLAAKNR
inactive: ibrutinib 0 | [1] 0.005 | ralimetinib -0.005 | [2] -0.02 | [3] 0.005 | [4] 0.019 | [5] -0.022 | [6] -0.017 | [7] -0.027 | [8] -0.012 | vemurafenib -0.006 | [9] 0.005 | barasertib -0.067 | [10] 0.026 | volasertib 0.022 | [11] 0.004 | [13] -0.143 | saracatinib -0.032 | sotrastaurin -0.019
active: [12] 0.405

RAPGEF2, A0A2R8YGD3
inactive: ibrutinib -0.059 | [1] 0.007 | ralimetinib 0.008 | [2] -0.037 | [3] 0.008 | [4] 0.054 | [5] -0.07 | [6] 0.025 | [7] -0.025 | [8] 0.023 | vemurafenib 0 | [9] 0.013 | barasertib 0.144 | [10] 0.093 | volasertib -0.015 | [11] -0.029 | [12] 0.325 | [13] 0.05 | saracatinib 0.01 | sotrastaurin -0.003

RPL28 (UniProt P46779)
active: [12] 0.278
inactive: ibrutinib -0.026 | [1] -0.011 | ralimetinib -0.003 | [2] -0.005 | [3] 0.006 | [4] -0.038 | [5] -0.066 | [6] -0.021 | [7] 0.012 | [8] 0.026 | vemurafenib 0 | [9] -0.016 | barasertib -0.049 | [10] -0.001 | volasertib 0.006 | [11] -0.017 | [13] -0.066 | saracatinib -0.011 | sotrastaurin -0.038

RIOK2 (UniProt Q9BVS4)
Chain of UniProt Q9BVS4 (Q9BVS4 whole entry, looked up): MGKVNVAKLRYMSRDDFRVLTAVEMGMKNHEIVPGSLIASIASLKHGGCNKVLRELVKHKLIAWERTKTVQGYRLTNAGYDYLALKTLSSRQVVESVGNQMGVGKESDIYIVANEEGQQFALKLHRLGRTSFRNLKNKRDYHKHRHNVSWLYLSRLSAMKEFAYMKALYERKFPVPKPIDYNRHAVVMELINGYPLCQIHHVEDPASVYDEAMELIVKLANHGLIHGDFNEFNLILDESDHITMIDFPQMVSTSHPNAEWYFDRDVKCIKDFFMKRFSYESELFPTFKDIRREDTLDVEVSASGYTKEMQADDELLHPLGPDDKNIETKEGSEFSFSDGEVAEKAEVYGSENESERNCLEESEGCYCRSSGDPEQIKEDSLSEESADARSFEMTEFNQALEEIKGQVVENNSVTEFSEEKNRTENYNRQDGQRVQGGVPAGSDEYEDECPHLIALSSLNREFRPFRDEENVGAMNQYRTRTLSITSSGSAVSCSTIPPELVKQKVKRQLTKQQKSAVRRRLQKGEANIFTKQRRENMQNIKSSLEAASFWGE
inactive: ibrutinib -0.012 | ralimetinib 0.026 | [2] -0.014 | [3] -0.021 | [4] -0.018 | [5] -0.011 | [6] -0.016 | [7] 0.013 | [8] 0.052 | vemurafenib -0.074 | [9] 0.006 | barasertib -0.053 | [10] 0.016 | volasertib -0.026 | [11] -0.03 | [12] -0.115 | [13] 0.066 | saracatinib -0.023 | sotrastaurin 0.04
active: [1] 0.512

SCO2 (UniProt O43819)
Chain of UniProt O43819 (O43819 whole entry, looked up): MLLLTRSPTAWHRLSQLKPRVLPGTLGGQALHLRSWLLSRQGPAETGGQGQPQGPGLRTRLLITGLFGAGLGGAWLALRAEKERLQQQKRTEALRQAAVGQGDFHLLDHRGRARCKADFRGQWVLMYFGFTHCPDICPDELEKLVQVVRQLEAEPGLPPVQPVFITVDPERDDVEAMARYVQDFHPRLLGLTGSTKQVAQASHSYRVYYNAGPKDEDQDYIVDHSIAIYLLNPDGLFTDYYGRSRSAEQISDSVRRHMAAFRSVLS
inactive: ibrutinib -0.021 | [1] -0.065 | ralimetinib -0.02 | [2] -0.142 | [3] 0 | [4] -0.258 | [5] -0.009 | [6] 0.017 | [7] 0.01 | [8] -0.117 | vemurafenib -0.064 | [9] 0.054 | barasertib 0.019 | [10] -0.075 | volasertib -0.028 | [11] -0.087 | [12] -0.235 | [13] 0.076 | saracatinib -0.046 | sotrastaurin 0.003

RNF123 (UniProt Q5XPI4)
inactive: ibrutinib 0.028 | [1] 0.017 | ralimetinib 0.029 | [2] -0.042 | [3] -0.003 | [4] -0.02 | [5] 0.001 | [6] 0.027 | [7] -0.016 | [8] 0.022 | vemurafenib 0.034 | [9] 0.003 | barasertib 0.019 | [10] -0.009 | volasertib -0.048 | [11] 0.035 | [12] -0.045 | [13] 0.004 | saracatinib -0.006 | sotrastaurin 0.03

RHAG (UniProt Q02094)
Chain of UniProt Q02094 (Q02094 whole entry, looked up): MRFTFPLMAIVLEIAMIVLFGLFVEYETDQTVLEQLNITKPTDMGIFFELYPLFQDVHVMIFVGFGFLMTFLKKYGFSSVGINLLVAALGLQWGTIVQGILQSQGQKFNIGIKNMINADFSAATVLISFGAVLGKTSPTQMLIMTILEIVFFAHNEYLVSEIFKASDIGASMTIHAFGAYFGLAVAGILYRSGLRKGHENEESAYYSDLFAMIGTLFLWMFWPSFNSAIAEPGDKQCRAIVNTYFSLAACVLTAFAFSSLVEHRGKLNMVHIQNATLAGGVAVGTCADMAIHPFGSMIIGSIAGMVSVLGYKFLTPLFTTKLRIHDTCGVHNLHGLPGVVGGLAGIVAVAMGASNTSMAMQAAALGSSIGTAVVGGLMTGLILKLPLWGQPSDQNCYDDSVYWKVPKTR
inactive: ibrutinib 0.004 | [1] -0.035 | ralimetinib -0.001 | [2] -0.068 | [3] 0.042 | [4] 0.09 | [5] -0.056 | [6] 0.08 | [7] 0.008 | [8] -0.003 | vemurafenib -0.032 | [9] -0.116 | barasertib 0.054 | [10] -0.16 | volasertib 0.053 | [11] -0.003 | [13] 0.121 | saracatinib 0.053 | sotrastaurin 0.029
active: [12] -0.413
